MITF act = activators of MITF-driven TRPM1 promoter activity in SK-MEL-5 cells; SK-MEL-5 TRPM1-promoter luciferase, 24 h; % of positive control, neutral wells = 0; hit rate 0.75% among 300,000; activation, % at 12.5 µM;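 active = mean activation of at least 80% with every replicate also reaching 80%; inconclusive = mean reaches 80% but some replicate falls short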;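 also: 0% = neutral control wells and 100% = parthenolide positive control wells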
Wnt act = activates Wnt/beta-catenin signaling in a reporter cell assay; activator, plate reader; activation, % at 9.35 µM; hit rate 1.2% among 300,000; AID 743398; in the data active = activation above about 30%, passing the limit was not always enough; inconclusive = no clear call, values can overlap the other calls;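 also: 0% = neutral control wells and 100% = positive control wells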
LMP1 NFkB inh = reduces LMP1-driven NF-kappaB luciferase signal. inhibition, % at 12.5 µM. hit rate 0.69% among 350,000. AID 504558. LMP1-induced NF-kappaB luciferase reporter cells, luminescence; in the data active = inhibition above about 41%; inconclusive = no clear call, values can overlap the other calls;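 also: 0% = neutral control wells and 100% = reference inhibitor control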
Statin myotox sup = suppression of simvastatin myotoxicity. C2C12 myotubes + simvastatin, ATP luminescence, 48 h; scaled: DMSO 0, geranylgeraniol control 100. hit rate 0.78% among 330,000. rescue of ATP level, % at 7.49 µM. AID 602340;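 active = mean ATP rescue above about 67%, or every replicate alone reaching that limit, limit read from the data, passing the limit was not always enough; inconclusive = no clear call, values can overlap the other calls; inactive = mean under the limit and some replicate under it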;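 also: myotubes were challenged with 10 µM simvastatin during compound exposure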
TRPM1 prom inh = reduces MITF-dependent TRPM1 promoter luciferase signal; hit rate 0.83% among 330,000; inhibition, % at 12.5 µM; AID 488899; SK-MEL-5 TRPM1 promoter luciferase, 24 h;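 active = mean inhibition across replicates of 60% or more, whatever share of single replicates reaches that level; inconclusive = some that reach 60%, reason not given; inactive = mean inhibition across replicates below 60%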
esBAF inh = SWI/SNF esBAF complex inhibition. mouse ES cells, Bmi1-luciferase knock-in reporter, 24 h; 100% = twice the neutral-well signal. hit rate 2% among 350,000. reporter increase, % at 12.5 µM. AID 602393; in the data active = activation above about 40%; inconclusive = no clear call, values can overlap the other calls;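 also: 0% = median of the plate's neutral control wells and 100% = double that signal; a rise in the Bmi1 reporter signal indicates esBAF inhibition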
* marks the source's active call; other numbers are inactive results; u = inconclusive; x = no result given. This is a sample that favours compounds with a hit; in the whole collection about 4% have one here.

SMILES	MITF act	Wnt act	LMP1 NFkB inh	Statin myotox sup	TRPM1 prom inh	esBAF inh
COCOCCn1cc(CN2CCS(=O)(=O)N(Cc3ccc(-c4ccc(Cl)nc4)cc3)C(C(C)C)C2=O)nn1 (configuration not stated)	x	-1	3	0	x	27
Clc1ccccc1Cn1nnc(-c2cccs2)n1	60	x	-46	-3	-66	56*
COc1cccc(-c2cc(C(=O)N3CCCCCC3)no2)c1	x	41*	-1	-11	x	-21
COc1cccc2cc(-c3ccccc3)c(=O)oc12	62	35*	-30	x	-65	32*
C[C@H](CO)N1C[C@H](C)[C@H](CN(C)C(=O)Nc2cc(F)ccc2F)Oc2cc(C#CC3CC3)ccc2S1(=O)=O	x	x	x	75*	x	x
Cc1cc(C)c(S(=O)(=O)NCCn2ccc3ccccc32)c(C)c1	x	2	1	13	x	-4
COc1ccccc1CN1CC(C(=O)NCCSc2nnnn2C)CCC1=O (configuration not stated)	-4	-2	-3	x	7	x
N=c1c2c(ncn1Cc1ccco1)Oc1c(ccc3ccccc13)C2c1ccccc1 (configuration not stated)	-18	15	11	x	15	x
COC(=O)c1ccc2nc(-c3ccco3)c(Cc3cccc(Cl)c3)n2c1	x	-2	x	x	x	x
COCc1nc2oc3ccccc3c(=O)c2cc1C(=O)OC	88*	17	1	2	-84	48*
O=C(C1CC1)N1CCc2cc(S(=O)(=O)N3CCN(c4ccccc4)CC3)ccc21	-8	-2	0	10	10	-7
O=c1[nH]c(/C=C/c2cccnc2)c([N+](=O)[O-])c(=O)[nH]1	2	3	-4	x	3	x
Cc1nc2cc(NC(=O)N3CCC(c4ccccc4)C3)ccc2n1C (configuration not stated)	41	6	3	-15	-28	54*
Cc1cccc(NC(=S)N2N=CCC2c2ccccc2)c1 (configuration not stated)	48	6	-23	-2	-47	49*
CCOc1ccc(-c2cc(C(=O)NC3CCCCC3)[nH]n2)c(C)c1	x	4	x	-21	x	57*
O=C(Nc1sc2c(c1C(=O)O)CCCC2)c1cccs1	33	x	3	-8	-37	56*
CC(C)C(=O)NNc1nc2ccccc2s1	78	16	-33	15	-76	92*
CCn1c(CCNC(=O)c2cccs2)nnc1SCC(=O)Nc1cccc(Cl)c1	x	-3	-17	x	5	x
COc1ccc(-c2cc(-c3ccc(OC)cc3)[nH]n2)cc1	u	49*	-31	9	-92	64*
Nc1nnc(SCc2ccc(F)cc2)s1	17	x	7	23	-19	-2
COc1ccccc1OCCSc1nc2ccccc2c(=O)[nH]1	52	44*	-12	-5	-55	64*
Cc1cc(NS(=O)(=O)c2ccc(C3CCCCC3)cc2)no1	-1	-1	3	-4	-3	-4
O=C1N=C(N2CCCCC2)S/C1=C\c1cn[nH]c1-c1ccccc1	-1	3	-3	x	2	x
Oc1ccccc1CNc1cnc2ccccc2c1	27	21	-11	26	-35	54*
Oc1ccc(O)c(Cc2nc3ccccc3s2)c1	20	0	-18	-12	-23	7
SMILES	MITF act	Wnt act	LMP1 NFkB inh	Statin myotox sup	TRPM1 prom inh	esBAF inh
O=C(/C=C/c1ccco1)c1cccnc1	-6	0	-8	x	8	x
CCOc1ccc(CCNC(=O)c2ccc(N3CCCC3=O)cc2)cc1OCC	8	-1	7	x	-6	x
CCOc1nc(Nc2ccc(F)cc2)nc(N2CCN(c3ccc(OC)cc3)CC2)n1	10	x	-15	110*	-9	8
CCNC(=S)NNC(=O)c1cc(-c2ccc(OCC)cc2)nc2ccccc12	-22	-2	57*	-39	22	-64
CCCCc1c(C)nn(-c2nnc3c4ccccc4n(C)c3n2)c1C	49	x	-10	-30	-43	48*
C=C1C(=O)OC2CC1C(O)CC(C)=CCCC(C)=CC(O)CC2C (configuration not stated)	x	-4	-3	x	95*	x
O=c1oc(CCO)cc2ccc(C#Cc3ccsc3)cc12	115*	33*	-34	-12	-110	79*

Screening results from PubChem BioAssay.
